Screens deposited in PubChem by several laboratories.
This is a sample that favours compounds with a hit; in the whole collection about 32% have one here.
PostGolgi yeast: growth inhibition of a yeast mutant, post-Golgi transport screen | post-Golgi transport phenotypic cell assay | inhibition, % at 10 µM | actives 0.9% (n = 98,000) | AID 739;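 further: yeast cells grown in 1536-well plates; yeast grown about 18 h at 30C before absorbance read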
CYP2C9 activ: CYP2C9 (human) activation; P11712; recombinant CYP2C9, luciferin-H conversion, luminescence; stronger effect = higher value; factor 1 = untreated enzyme, 0 = blocked; activation factor at 5 µM; actives 1.4% (n = 96,000); AID 1024;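 active means activation factor of 2 or more for CYP2C9 at a 5 µM dose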;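 further: 0 = sulfaphenazole-blocked wells and 1 = vehicle-only wells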
Target sequence (P11712 whole entry, looked up): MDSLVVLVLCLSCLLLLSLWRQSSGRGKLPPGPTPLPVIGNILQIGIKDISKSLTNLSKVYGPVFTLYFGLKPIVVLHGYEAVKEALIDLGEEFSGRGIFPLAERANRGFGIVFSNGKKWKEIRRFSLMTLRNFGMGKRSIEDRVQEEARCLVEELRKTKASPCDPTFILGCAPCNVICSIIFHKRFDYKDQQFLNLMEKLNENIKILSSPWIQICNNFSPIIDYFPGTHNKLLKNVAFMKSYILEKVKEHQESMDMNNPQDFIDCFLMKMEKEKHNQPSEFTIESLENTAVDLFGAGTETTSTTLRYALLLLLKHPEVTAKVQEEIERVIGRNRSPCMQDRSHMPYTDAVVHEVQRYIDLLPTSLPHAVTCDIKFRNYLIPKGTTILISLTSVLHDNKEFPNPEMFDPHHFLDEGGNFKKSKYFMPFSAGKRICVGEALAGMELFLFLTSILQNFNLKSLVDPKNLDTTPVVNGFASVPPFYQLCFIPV
PostGolgi ctrl: inhibits growth of the yeast control strain; efflux-deficient yeast background strain, growth absorbance A615, 16 h; inhibition, % at 10 µM; actives 5% (n = 98,000)
CYP2C9 inh: inhibitors of human CYP2C9; AID 777; actives 20% (n = 96,000); inhibition, % at 5 µM; CYP2C9 Supersomes, luciferin-H conversion, luminescence;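 active means blocking of liver enzyme CYP2C9 beyond about 50% at 5 µM, limit read from the data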
CYP2C19 inh: inhibitors of human CYP2C19; inhibition, % at 5 µM; actives 21% (n = 96,000); AID 778; P33261; CYP2C19 Supersomes, luciferin-H EGE luminescence, 30 min;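 active means CYP2C19 inhibition above a set limit at 5 µM in the primary screen, cut at about 50% in these data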;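 further: plate controls were negative control wells for no effect and 2.5 mM tranylcypromine positive control for full effect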
CYP2C19 activ: cytochrome P450 2C19 (human) activation. 96,000 tested, under 10 active. activation factor at 5 µM. recombinant CYP2C19, luciferin-H EGE luminescence; stronger effect = higher value; 0 = fully inhibited enzyme, 1 = untreated enzyme;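 active means activation factor of at least 2 at 5 µM in the primary screen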;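 further: 0 = wells with 2.5 mM tranylcypromine and 1 = vehicle-only wells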
* hit, by the source's call; x = no result given. Unless noted, no stated cut-off is given here; in the data, active means inhibition above about 30%; inactive means the rest.

SMILES | PostGolgi yeast | CYP2C9 activ | PostGolgi ctrl | CYP2C9 inh | CYP2C19 inh | CYP2C19 activ
O=C1c2ccccc2C(Nc2ccc3c(c2)OCO3)N1Cc1ccco1 (configuration not stated) | -6.0 | x | 2.8 | x | x | x
CCC1CCCCN1C(=O)CSc1nnc(-c2ccc(Cl)s2)o1 (configuration not stated) | -6.7 | 0.5 | 8.1 | 46.0 | 95.0* | 0.1
COc1ccccc1NS(=O)(=O)c1cc(Cl)ccc1OC | 8.0 | 0.5 | 9.9 | 48.5 | 97.0* | 0
COC(=O)c1ccccc1NC(=O)COc1ccccc1 | -2.8 | 1 | 4.3 | 2.4 | 53.2* | 0.5
CCn1cc([N+](=O)[O-])c(C(=O)Nc2c(C)nn(Cc3c(F)c(F)c(F)c(F)c3F)c2C)n1 | 23.0 | 0.9 | -1.9 | 6.6 | 7.9 | 0.9
Cc1ccc2cc(COC(=O)C3CCCO3)c(=O)[nH]c2c1 (configuration not stated) | -3.0 | 1 | 24.4 | 3.6 | 0.4 | 1
N=c1oc2ccc3ccccc3c2cc1-c1nnc2n1CCCCC2 | 1.1 | 2.1* | 20.1 | -114.9 | 23.7 | 0.8
CCOC(=O)n1c(=O)n(Cc2ccc(Cl)cc2Cl)c2ccccc21 | -10.9 | 0.8 | 34.0* | 18.7 | 62.9* | 0.4
Cc1noc(C)c1C(=O)OCC(=O)c1ccc[nH]1 | 1.6 | 0.2 | 8.9 | 84.8* | 48.4 | 0.5
Cc1ccc(C(c2nnnn2C2CCCCC2)N(C)C2CCCCC2)cc1 (configuration not stated) | 7.2 | 1 | 14.2 | -1.1 | 14.5 | 0.9
CC(C)Cc1[nH]c(=O)c(C#N)c2c1CCCC2 | -9.7 | 0.7 | 7.4 | 26.8 | -7.4 | 1.1
O=C(Nc1nccs1)c1cc(N2CCOCC2)nc2ccccc12 | -1.4 | 0.6 | 33.9* | 44.3 | 18.5 | 0.8
c1cc(C(c2nnnn2C2CCCCC2)N2CCN3CCCC3C2)ccn1 (configuration not stated) | 10.9 | x | 0.9 | x | x | x
N#CC1=C(SCc2ccccc2)NC(=O)CC1c1ccc(O)cc1 (configuration not stated) | -5.5 | 0.5 | 3.9 | 52.9* | 64.8* | 0.4
CCCCN(CCCC)CC(O)CN1C(=O)NC(C)(C)C1=O (configuration not stated) | 4.7 | 1.2 | 1.9 | -23.4 | -21.2 | 1.2
Cc1cccc(N(C(=O)c2csnn2)C(C(=O)NC(C)(C)C)c2cccs2)c1 (configuration not stated) | -1.9 | 0.9 | 0.8 | 6.6 | 31.0 | 0.7
COC(=O)c1ccc(Cl)c(NC(=O)NC23CC4CC(CC(C4)C2)C3)c1 | 15.6 | 0.2 | 31.1* | 81.7* | 68.0* | 0.3
CCOC(=O)c1sc(NC(=O)c2ccc(S(=O)(=O)N3CCOCC3)cc2)cc1C | -9.1 | 1.1 | 17.6 | -9.9 | -14.6 | 1.1
CCC(c1nnnn1Cc1ccco1)N(CCc1ccccc1)Cc1cc2cc(C)ccc2[nH]c1=O (configuration not stated) | x | 0.5 | x | 47.6 | 42.0 | 0.6
COC(=O)N(C)c1ccccc1C(=O)N1CCOCC1 | -7.8 | x | 2.5 | x | x | x
CCOC(=O)/C(C(N)=NCc1ccco1)=C(/O)c1ccccc1 | -3.2 | 0.6 | 0.6 | 39.9 | 54.7* | 0.5
C=CCNC(=O)C1CCN(S(=O)(=O)c2ccc(Br)cc2)CC1 | 4.5 | 1.5 | 3.0 | -52.0 | 51.1* | 0.5
CCc1sc(C(=O)Nc2cc(Cl)ccc2N2CCCCC2)cc1C | 64.4* | 1 | 41.4* | 1.6 | -9.8 | 1.1
O=C(COC(=O)c1cccnc1Nc1cccc(C(F)(F)F)c1)NCCN1C(=O)CSC1=O | -3.1 | 0 | 12.6 | 96.8* | 62.7* | 0.4
COc1ccccc1C(c1nnnn1C(C)(C)C)N1CCCCCC1 (configuration not stated) | -9.5 | 0.2 | 20.6 | 76.8* | 52.2* | 0.5
COc1cccc(Cn2nnc3c(=O)[nH]c(C4CCCN(C(=O)c5ccccc5Cl)C4)nc32)c1 (configuration not stated) | 5.4 | 0.2 | 2.8 | 82.9* | 38.8 | 0.6
CCOC(=O)CCNC(=O)Nc1ccc2nc(C)n(Cc3ccccc3Cl)c(=O)c2c1 | 4.6 | 0.1 | 8.2 | 93.7* | 55.1* | 0.4
Cc1nc2nc(C)c(CCC(=O)Nc3ccc4c(c3)OCO4)c(C)n2n1 | -4.7 | 1 | 4.1 | 4.2 | -6.5 | 1.1
